High-throughput results: PubChem BioAssay, National Center for Advancing Translational Sciences (NCATS)
An excerpt weighted towards active compounds, which were near 10% of everything screened.
PNC assembly inh – High Content Assay for Compounds that inhibit the Assembly of the Perinucleolar Compartment; activity change (PNC), negative = inhibition, % at 10 µM; actives 3.1% (n = 140,000); AID 2417, 2010; PC3M PTB-GFP, PNC prevalence imaging, 16 h; hits give low values;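 active = readout at or below -70, meaning at least 70% loss of cells showing the perinucleolar compartment, a nuclear body marking cancer cells; inconclusive = readout between -30 and a set limit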;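 also: plate controls were DMSO wells for no effect and camptothecin positive control wells for full effect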
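PC3M cells stably expressing PTB-GFP, 750–1000 cells/well, treated 16 h at 37 °C with compound (23 nl of library stock), in duplicate. After paraformaldehyde fixation and Hoechst stain, imaged at 20x; PNC prevalence scored by image analysis.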
ALDH1A1 block – qHTS Assay for Inhibitors of Aldehyde Dehydrogenase 1 (ALDH1A1); Aldehyde dehydrogenase 1A1 (Homo sapiens), P00352; Purified ALDH1A1, NADH fluorescence, propionaldehyde substrate; Potency, µM (titrated, usually from 75.3 µM), for the others: top-dose activity, negative = inhibition, actives largely listed as inhibitors; actives 7.3% (n = 220,000); AID 1030, 2008;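 also: potency is read from the fitted curve at half-maximal effect; plate controls were no enzyme wells and a reference inhibitor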
HPGD inh – qHTS Assay for Inhibitors of HPGD (15-Hydroxyprostaglandin Dehydrogenase). purified HPGD, NADH fluorescence kinetic, PGE2 substrate. AID 894, 2007. 15-hydroxyprostaglandin dehydrogenase [NAD(+)] (Homo sapiens), P15428. Potency, µM, for inactives: at the top dose activity change, negative = inhibition, usual class: inhibitors. actives 4.3% (n = 150,000); also: potency is read from the fitted curve at half-maximal effect
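20 nM HPGD preincubated 15 min at room temperature with compound in 50 mM Tris-HCl pH 8, 0.01% Tween 20. Started with 1 mM NAD+ and 30 uM prostaglandin E2; NADH fluorescence (360/450 nm) read 5 times over 30-s intervals, last minus first.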
ALOX12 inhib – qHTS Assay for Inhibitors of 12-hLO (12-human lipoxygenase); Polyunsaturated fatty acid lipoxygenase ALOX12 (Homo sapiens), P18054; purified 12-hLO, xylenol orange hydroperoxide absorbance; Potency, µM (doses to about 57.1 µM), for inactives: at the highest dose activity change, negative = inhibition, hits mostly inhibitors; actives 0.12% (n = 150,000); active = well fitted inhibition curve with a large enough effect; inconclusive = small, poorly fitted or top-dose-only effect; also: potency is read from the fitted curve at half-maximal effect; nearly all actives have a fitted effect of over 55% in size
Target sequence (P18054 whole entry, looked up): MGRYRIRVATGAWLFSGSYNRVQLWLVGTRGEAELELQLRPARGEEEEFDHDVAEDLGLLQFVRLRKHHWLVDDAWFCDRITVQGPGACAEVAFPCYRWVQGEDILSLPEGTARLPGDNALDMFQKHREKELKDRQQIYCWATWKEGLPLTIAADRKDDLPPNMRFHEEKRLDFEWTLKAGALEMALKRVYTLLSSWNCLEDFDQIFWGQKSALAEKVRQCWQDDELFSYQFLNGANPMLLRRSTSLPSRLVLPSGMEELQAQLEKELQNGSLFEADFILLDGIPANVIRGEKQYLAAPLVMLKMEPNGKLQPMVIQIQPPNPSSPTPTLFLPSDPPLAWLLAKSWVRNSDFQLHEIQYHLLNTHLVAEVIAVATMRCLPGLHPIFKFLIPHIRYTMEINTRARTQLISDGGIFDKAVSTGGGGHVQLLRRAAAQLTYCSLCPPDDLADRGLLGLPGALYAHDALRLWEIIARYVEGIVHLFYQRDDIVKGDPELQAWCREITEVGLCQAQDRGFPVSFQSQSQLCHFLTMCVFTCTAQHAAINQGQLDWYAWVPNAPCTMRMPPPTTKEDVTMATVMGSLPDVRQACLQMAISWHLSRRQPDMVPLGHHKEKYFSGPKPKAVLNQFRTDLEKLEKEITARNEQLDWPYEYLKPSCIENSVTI
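Purified human 12hLO (150 nM final) was preincubated with compounds for 15 min at room temperature in 25 mM Hepes pH 7.0, 0.01% Triton X-100, then reacted with 40 uM arachidonic acid for 30 min. Hydroperoxide was detected with ferrous iron/xylenol orange.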
Lamin A splicing – qHTS Assay for Modulators of Lamin A Splicing. HeLa LMNA splicing GFP/RFP minigene ratio, 48 h. Potency, µM (highest dose often 46.1 µM), without a hit: at the highest dose ratio change, negative = inhibition, hits mostly inhibitors. actives 0.01% (n = 200,000); active = well fitted inhibition curve with a large enough effect in the signal ratio, with a control signal flat, not every such curve was filed as active; inconclusive = small, poorly fitted or top-dose-only effect, or effect the other way, or a change in a side signal; the % refers to the signal ratio; also: potency is read from the fitted curve at half-maximal effect
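S3 HeLa cells stably expressing lamin A-EGFP splicing minigene plus DsRed2, 600 cells/well, 48 h compound exposure at 37C. Laser-scanning cytometry; analysed as GFP (500-530 nm)/RFP (575-640 nm) total intensity ratio; 0.5% DMSO vehicle.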
Active calls of the source: *; u = inconclusive; x = not tested or not shown; [ ] = dose if it differs, or a comment. Unless noted, calls follow the shape of the dose curve; as a rule, active = well fitted inhibition curve with a large enough effect (not every such curve was filed as active); inconclusive = small, poorly fitted or top-dose-only effect, or another doubt; inactive = no such curve, though single readings can be large or run the other way. Unless noted, % is scaled to controls: 0 for no effect and ±100 for the full control effect.

SMILES	PNC assembly inh	ALDH1A1 block	HPGD inh	ALOX12 inhib	Lamin A splicing
CCN(CC)C1CC(=O)N(c2cccc(C)c2)C1=O (configuration not stated)	12	3.5µM*	-28%	-2%	-17%
COc1cc(-c2nnc(-c3cc(OC)c(OC)c(OC)c3)o2)cc(OC)c1OC	-100*	u	u	4%	-10%
COCCn1c(C)cc(C2=NNC(=Nc3ccccc3)SC2)c1C	2	u	-15%	-18%	6%
Cc1ccc(NC(=O)COC(=O)C2CC2)c(Br)c1	-20	7%	18µM*	0%	7%
CCCOCC1CC2(CC(C)(c3csc(N)n3)OC2=O)C(=O)O1 (configuration not stated)	-119*	2%	0%	1%	4%
O=C(OCC(=O)N1CCCCC1)c1cc(NS(=O)(=O)c2ccc(Cl)c([N+](=O)[O-])c2)ccc1O	-2	-5%	8.9µM*	0%	-29%
O=C1N/C(=C/c2ccc(N3CCCC3)cc2)C(=O)N1c1ccccc1	65	-9%	-8%	-2%	3%
Cc1ccc2nsnc2c1S(=O)(=O)NC1CC1	300	-3%	-12%	0%	-9%
CCOC(=O)N1CCN(C2CC(=O)N(c3ccccc3)C2=O)CC1 (configuration not stated)	-10	-2%	-8%	-6%	1%
COc1ccccc1CNC(=O)CSc1nc(=O)[nH]c2c1CCCC2	x	x	x	x	-4%[46 µM]
CC(=O)Nc1cccc(OCCCNS(=O)(=O)c2ccc(F)cc2)c1	x	4%	x	x	8%[46 µM]
Cc1cc(NC(=O)C(C)(C)C)no1	-84*	11%	-1%	0%	10%
NS(=O)(=O)c1cc2c(cc1Cl)=NC(CCC(=O)O)=NS=2(=O)O	x	-4%[13.5 µM]	-5%	2%[11.4 µM]	x
O=C(O)c1ccc([N+]2=Cn3c(nc4ccccc43)C2)cc1	x	16%[13.5 µM]	0%	-1%[11.4 µM]	x
CCOc1ccc(N2C(=O)CSC2c2ccncc2)cc1 (configuration not stated)	-100*	-5%	-10%	-3%	4%
Cc1ccc(S(=O)(=O)CCSc2nc(C)cc(C)c2C#N)cc1	-5	2µM*	-29%	-7%	-9%
Cc1nc2nc(-c3ccccc3)cn2nc1C	15	u	u	-2%	-4%
COc1cccc(CNC(=O)c2c3c(nc4ccccc24)C(=O)N(C2CCCCC2)C3)c1	x	x	x	x	-19%[46 µM]
Cn1nc(C(=O)NCc2ccccc2)c2ccccc2c1=O	-7	20µM*	-13%	2%	4%
O=C(/C=C\C=C/c1ccc2c(c1)OCO2)N1CCCCC1	x	u	10µM*	-3%[25.6 µM]	u
Cc1ccc(S(=O)(=O)Nc2ccc(S(=O)(=O)N3CCCC3)cc2)cc1	u	0.56µM*	-11%	-18%	-5%
O=C(Nc1ccccc1)NC1CCN(Cc2nnnn2C2CCCCC2)CC1	-15	14µM*	-11%	0%	3%
O=C(c1ccco1)N1CCN(c2nc(C3CC3)nc3c2nnn3Cc2ccccc2Cl)CC1	-13	u	u	-4%	u
CC1=CC(=C2C(=O)c3ccccc3C2=O)C=C(C)N1Cc1ccco1	37	7.9µM*	-16%	-28%	-15%
N[C@@H](Cc1cc(CP(=O)(O)O)cc(-c2ccccc2Cl)c1)C(=O)O	x	0%	-18%	-3%	x
SMILES	PNC assembly inh	ALDH1A1 block	HPGD inh	ALOX12 inhib	Lamin A splicing
CCc1[nH]c(=O)[nH]c1C(C)S(=O)(=O)c1ccc(C)cc1 (configuration not stated)	x	32µM*	x	x	x
CCc1cc2c(nc1CC)CCN(CC/C(C)=N/OC[C@@H](O)COCc1ccco1)C2	x	16%[13.5 µM]	x	x	x
COc1ccccc1N1CCN(C(=O)CSc2nc(-c3ccco3)cc(C(F)(F)F)n2)CC1	-15	7.9µM*	-26%	-14%	-13%
CN(C)c1ccc(C=NCC2(O)CCOC(C)(C)C2)cc1 (configuration not stated)	26	0.45µM*	-13%	2%	-6%
O=C(NCCc1ccccc1)c1c[nH]c2ccc(S(=O)(=O)Nc3ccc(F)cc3F)cc2c1=O	x	x	x	x	12%[46 µM]
O=C(CCC(=O)Nc1ccccc1)N/N=C/c1ccncc1	-9	-9%	22µM*	-9%	-8%
COc1cccc(CSc2nnc(CSc3nc4nc(C)cc(C)n4n3)s2)c1	-28	u	16µM*	9%	-10%
COc1ccc(CC(=O)N2CCOCC2)cc1	-28	1%	-14%	-4%	-6%
CN=C(N)/N=C(\N)Nc1cc2ccccc2c2ccccc12	x	7%[13.5 µM]	-7%	5%[11.4 µM]	x
CCC/C=C(\CCC)C(NS(=O)(=O)CC12CCC(CC1=O)C2(C)C)c1ccc(C(=O)OC)cc1 (configuration not stated)	x	10µM*	22µM*	-1%	x
CCN(CC)C(=O)c1ccc(C(=O)c2ccccc2)cc1	41	u	1µM*	7%	6%
Cc1oc2c(cc(NS(=O)(=O)c3ccc4c5c(cccc35)C(=O)N4)c3ccccc32)c1C(=O)OC(C)C	82	u	-11%	-7%	u
O=C(c1c(F)cccc1F)N1CCN(c2ccccc2F)CC1	-82*	-5%	-16%	2%	-4%
COc1ncc2nc(-c3ccccc3)c(=O)n(CCC#N)c2n1	x	u	x	x	5%
CN(Cc1ccccc1)Cc1nc2c(c(=O)n(C)c(=O)n2C)n1Cc1ccc(Cl)cc1	-6	u	-6%	7%	-9%
Cc1sc2ncnc(NCC3CCCO3)c2c1C (configuration not stated)	33	-12%	-15%	1%	-2%
O=C(NCCc1ccccc1)C1CCC(CNS(=O)(=O)c2ccccc2)CC1 (configuration not stated)	x	x	x	x	-15%[46 µM]
COc1ccc(-c2csc3ncnc(Nc4ccc(OC)c(OC)c4)c23)cc1	x	x	x	x	-27%[46 µM]
COc1ccccc1NS(=O)(=O)c1cc(NC(=O)c2ccc(Cl)nc2)ccc1Cl	-7	25µM*	-25%	1%	u
O=C(Nc1ccc(F)cc1)c1ccc(COc2ccccc2)cc1	u	3%	-11%	1%	u
Cc1ccc(C(=O)N/N=C\c2ccccn2)cn1	x	4%	x	x	x
COc1ccc(CCNC(=O)Cn2c(=O)nc(-c3ccccc3)c3ccccc32)cc1OC	x	x	x	x	-1%[46 µM]
O=S(=O)(Nc1ccc2c(c1)OCCO2)c1cccc2nsnc12	-3	25µM*	-13%	-3%	-1%
